# Screening results as filed in PubChem.
# PGC1a acetyl inh – lowers PGC1a acetylation signal in U2OS cells. inhibition, % at 15.6 µM. AID 651687. 350,000 tested, 0.17% active. AlphaScreen anti-acetyl-lysine; with virally co-expressed GCN5 acetyltransferase;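 active means every replicate shows inhibition of at least 40%; inconclusive means mean inhibition at least 40% but some replicate below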;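 further: 0% = neutral control wells and 100% = positive control wells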
# LGR2 inh – inhibitors of bursicon-induced Drosophila LGR2 receptor cAMP signaling | HEK293 LGR2, CRE-luciferase, bursicon-stimulated, 4 h | inhibition, % at 9.99 µM | 380,000 tested, 0.35% active | AID 720647;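 active means drop in luminescence signal, shown as inhibition above about 50% in the replicate tests, limit read from the data, passing the limit was not always enough; inconclusive means probably only some replicates passing the limit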;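 further: agonist challenge used bursicon conditioned medium at about half maximal strength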
# SIRT5 inh – sirtuin-5 (human) deacylase inhibition. Q9NXA8. Purified SirT5, succinyl-peptide AMC, trypsin-coupled fluorescence. inhibition, % at 15 µM. 330,000 tested, 1.1% active. AID 652115; in the data active means inhibition above about 15%; inconclusive means no clear call, values can overlap the other calls
# Target sequence (Q9NXA8 whole entry, looked up): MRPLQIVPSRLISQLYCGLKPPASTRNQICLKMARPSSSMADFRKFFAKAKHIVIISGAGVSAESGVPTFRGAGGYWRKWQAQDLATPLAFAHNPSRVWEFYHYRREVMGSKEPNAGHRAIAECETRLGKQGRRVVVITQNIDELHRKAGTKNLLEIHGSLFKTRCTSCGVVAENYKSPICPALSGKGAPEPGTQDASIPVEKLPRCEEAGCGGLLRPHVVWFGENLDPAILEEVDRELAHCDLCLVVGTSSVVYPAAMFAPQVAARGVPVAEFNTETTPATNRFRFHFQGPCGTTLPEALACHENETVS
# Ecoli rRNA inh – inhibitors of bacterial rRNA selective over humanized ribosomes; E. coli WT GFP vs humanized-ribosome RFP mutants, fluorescence, 24 h; active compounds read low; DMSO median 0, no signal -100; GFP signal change (wild-type ribosome), % (no concentration beside the values); 350,000 tested, 1.6% active; AID 720706;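 active means significant combined selectivity score with lowered wild-type GFP, culture density cut under 30%, mutant RFP and density less affected; inactive means any of these conditions unmet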
# PAX8 reporter – inhibitors of PAX8 transcriptional activity in RMG-I cells | RMG-I TPO-luciferase reporter, SteadyGlo, 24 h | inhibition, % at 12.6 µM | 360,000 tested, 1.2% active | AID 652154;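 active means mean replicate inhibition at least 60% with every replicate also reaching 60%; inconclusive means only one of the two criteria is met; inactive means mean below 60% and not all replicates reaching 60%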;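 further: luciferase light reporting Pax8 driven TPO promoter activity; plate controls were median of neutral control wells for no effect and mitoxantrone controls for full effect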
# EWS-Fli block – inhibitors of EWS/Fli oncoprotein transcriptional activity; A673 NR0B1-luciferase reporter, viability-normalised; 350,000 tested, 0.67% active; AID 651661; inhibition, % at 12.6 µM;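 active means mean inhibition of at least 50% after viability correction, with every replicate also passing that limit; inconclusive means mean reaches 50% but only one of two replicates passes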;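 further: firefly luciferase signal divided by Alamar Blue viability fluorescence both relative to DMSO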
# An asterisk follows results filed as active; ? = inconclusive; / = no result given; ! = not active in a repeat. Only some compounds are listed: those with a hit (about 3.4% of all), similar ones and a draw of the others.
SMILES,PGC1a acetyl inh,LGR2 inh,SIRT5 inh,Ecoli rRNA inh,PAX8 reporter,EWS-Fli block
C[C@@H]1CN([C@H](C)CO)C(=O)Cc2cc(NS(=O)(=O)c3ccc(Cl)cc3)ccc2O[C@H]1CN(C)Cc1ccc(Oc2ccccc2)cc1,0.0,4.0,20.0*,2.1,14.6,27.9
N#C[C@@H]1[C@@H](c2ccc(C#Cc3ccccc3F)cc2)[C@H](CO)N1C(=O)C1CCCCC1,-11.3,-13.7,3.4,0.8,81.5*,3.2
CO[C@@H]1CN(C)C(=O)c2ccc(NC(=O)c3cccc(Oc4ccccc4)c3)cc2OC[C@H](C)NC[C@H]1C,-20.6,10.9,/,-3.8,31.4,69.9*
CCc1c(O)nc(SCC(=O)Nc2nc3ccccc3s2)n(C2CCCCC2)c1=O,2.2,-17.8,-1.1,-16.6*,16.8,1.3
COC(=O)[C@H](Cc1ccccc1)NCCCn1cnc(C(=O)Nc2ccc(C)c(C)c2)n1,-3.0,27.1,1.3,-35.0*,14.8,-7.8
N#CCCN(C(=O)COC(=O)c1ccc2c(c1)NC(=O)CS2)c1ccc2c(c1)OCCO2,0.2,1.6,37.1*,-4.1,9.4,/
C[C@@H]1CN([C@@H](C)CO)C(=O)Cc2cc(NS(=O)(=O)c3ccccc3)ccc2O[C@@H]1CN(C)Cc1ccc(Cl)c(Cl)c1,-10.8,1.5,-6.5,-3.5,31.1,8.7
COc1ccc(S(=O)(=O)Nc2ccc3c(c2)C(=O)N([C@@H](C)CO)C[C@@H](C)[C@H](CN(C)Cc2ccc(Cl)c(Cl)c2)OCCCC[C@@H](C)O3)cc1,9.2,-31.7,/,-1.4,73.5*,11.6
CO[C@@H]1CN(C)C(=O)c2cc(NC(=O)c3ccc4c(c3)OCO4)ccc2OC[C@@H](C)N(CC2CC2)C[C@H]1C,104.6*,-2.0,9.1,-2.7,1.6,4.0
Cn1nc(C(C)(C)C)c([N+](=O)[O-])c1C(=O)Nc1ccc(Br)cc1,/,5.3,1.8,-26.0*,14.7,-13.3
COc1ccc(-c2ccc([C@@H]3[C@H]4CN(C(=O)Cc5ccccn5)CC(=O)N4[C@H]3CO)cc2)cc1,-1.3,-4.0,27.7*,-3.8,/,0.1
C[C@H]1CN([C@@H](C)CO)C(=O)c2ccccc2-c2ccccc2CO[C@@H]1CN(C)C(=O)c1ccncc1,/,/,/,-1.2,/,/
COc1ccccc1OCC(=O)NCC1CCCN(C(=O)c2ccccc2SC)C1 (stereo not given),2.9,-10.6,-5.3,1.1,5.3,/
CCOc1ccccc1C(=O)NCC(=O)OCCCOC(=O)CNC(=O)c1ccccc1OCC,14.1,-4.3,-0.3,-8.9,/,-1.7
C[C@H](CO)N1C[C@H](C)[C@H](CN(C)Cc2ccccc2)Oc2ccc(NC(=O)C3CC3)cc2CC1=O,/,26.2,-0.4,-1.7,-5.0,-9.1
O=C(Cc1ccccn1)N[C@H]1CC[C@@H](CCNC(=O)c2cc(Cl)cc(Cl)c2)O[C@H]1CO,6.3,6.8,-2.2,-3.5,7.3,1.4
CO[C@@H]1CN(C)C(=O)c2ccc(NC(=O)C3CC3)cc2OC[C@@H](C)N(C(=O)c2ccccc2F)C[C@@H]1C,10.5,10.4,7.2,-1.4,/,-2.3
C[C@@H]1CN([C@@H](C)CO)S(=O)(=O)c2ccc(Br)cc2O[C@@H]1CN(C)Cc1ccc2c(c1)OCO2,-1.8,11.5,2.4,-34.5*!,8.4,5.9
C[n+]1cc2c3c(ccc2c2ccc4cc5c(cc4c21)OCO5)OCO3,/,100.5*,-1.6,/,108.5*,59.0*
C[C@@H]1CN([C@H](C)CO)C(=O)c2cc(-c3cccc(C(=O)N(C)C)c3)cnc2O[C@H]1CN(C)S(=O)(=O)c1ccccc1,1.3,-14.7,-0.8,-5.2,14.4,-11.2
COc1ccccc1-c1cc2nc(NCCc3ccncc3)ccn2n1,-6.6,-4.9,/,-16.7*,2.0,-8.6
COc1cc(/C=C/C(O)=C/C(=O)/C=C/c2ccc(O)cc2)ccc1O,-16.8,-1.1,/,-2.8,62.9*,20.4
C[C@@H]1CN([C@@H](C)CO)C(=O)Cc2cc(NS(=O)(=O)c3cn(C)cn3)ccc2O[C@@H]1CN(C)C(=O)Nc1cccc2ccccc12,0.2,0.2,-15.9,4.4,9.8,-1.5
COc1cc(C(=O)NNC(=O)C2CCC2)cc(OC)c1OC,/,6.0,25.3*,3.7,6.2,-3.0
